Measurements taken from PubChem BioAssay AID720706 (Broad Institute, 2013).
The campaign covered roughly 350,000 compounds. About 5,500 (1.6%) were called active. This is one part of a sample in which actives are shown more often than they occur.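 How the source made its calls: active means significant combined selectivity score with lowered wild-type GFP, culture density cut under 30%, mutant RFP and density less affected; inactive means any of these conditions unmet.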

Assay: reduced GFP signal of wild-type E. coli, primary screen, bacterial rRNA inhibitor project, GFP/RFP fluorescence, OD600, single point (AID 720706)
Details: E. coli WT GFP vs humanized-ribosome RFP mutants, 24 h; GFP signal change (wild-type ribosome): stronger effect = lower value, DMSO median 0, no signal -100; OD600 change: measured here: OD600 growth, DMSO median 0, no signal -100; RFP signal change: measured here: RFP humanized mutant strains, DMSO median 0, no signal -100, concentration not given here

| SMILES | GFP signal change (wild-type ribosome) | OD600 change [%] | RFP signal change [%] |
| --- | --- | --- | --- |
| O=C(Cn1cc(/C=N/NC(=O)c2cccc(C(F)(F)F)c2)c2ccccc21)Nc1ccc(F)cc1 | -1.48% (inactive) | -0.221 | -3.15 |
| COC(=O)c1ccc(COC(=O)CNC(=O)c2cccc(OC)c2)o1 | 3.46% (inactive) | 11.4 | -1.13 |
| CNC(=O)C(NC(=O)c1ccccc1)=C(C)C | 10.9% (inactive) | 9.13 | -0.414 |
| COc1ccc2c3c([nH]c2c1)[C@@H](CO)N(Cc1ccccc1OC)CC31CCN(C)CC1 | -0.945% (inactive) | 0.435 | 0.881 |
| O=C(Nc1nnc(Cc2ccc(Cl)cc2)s1)c1cccnc1 | -2.18% (inactive) | 2.81 | -2.51 |
| COc1ccccc1CNC(=O)C[C@@H]1C[C@H]2c3cc(NC(=O)CN(C)C)ccc3O[C@H]2[C@@H](CO)O1 | 0.305% (inactive) | -4.08 | -3.75 |
| CN(C)CCCNC(=O)C[C@H]1CC[C@H]2[C@@H](COC[C@H](O)CN2C(=O)c2ccncc2)O1 | 1.62% (inactive) | 1.82 | -2.93 |
| Cc1cccc(OCCC(=O)Nc2ccccc2C(N)=O)c1 | -0.179% (inactive) | -10.5 | 0.55 |
| C=C(C)COc1ccc(-c2ncncc2-c2ccc(OC)cc2)c(O)c1 | -11.6% (inactive) | -10.7 | -1.31 |
| C[C@@H]1CN([C@H](C)CO)C(=O)c2cc(NC(=O)C3CCCCC3)ccc2O[C@@H]1CN(C)CC1CCCCC1 | 0.0895% (inactive) | 5.96 | 0.317 |
| O=S1(=O)c2ccc(Br)cc2-n2nncc2CN1Cc1cccc(Cl)c1 | -5.88% (inactive) | -16.9 | -5.12 |
| CSCC[C@H](NC(=O)N1CCn2c1nc1ccccc12)C(=O)NC1CCCCC1 | -28.5% (active) | -22.6 | -0.555 |
| C=CCn1c(-c2sc(-c3ccccc3)nc2C)n[nH]c1=S | -24.3% (active) | -5.31 | 7.62 |
| CN[C@H]1C[C@H]2c3[nH]c4c(-c5ccccc5)cccc4c3CCN2C(=O)[C@H]1[C@H](C)O | -35.6% (inactive) | -70.1 | -2.51 |
| COc1ccc2c3c(n(C)c2c1)[C@@H](CO)NCC31CN(S(=O)(=O)c2cccc(C)c2)C1 | -1.82% (inactive) | -19.1 | 1.9 |
| O=C(C[C@H]1C[C@H]2c3cc(NC(=O)Nc4ccc(C(F)(F)F)cc4)ccc3O[C@H]2[C@@H](CO)O1)NCc1cccnc1 | 3.1% (inactive) | 2.56 | -0.972 |
| O=S(=O)(NC1CC2CCC1C2)c1ccc(Cl)cc1 (centres undefined) | 3.91% (inactive) | -2.44 | -1.19 |
| COc1ccc(S(=O)(=O)Nc2ccc3c(c2)CC(=O)N([C@H](C)CO)C[C@H](C)[C@@H](CN(C)C)O3)cc1 | 2.15% (inactive) | 13.2 | -1.01 |
| CN(/N=C/c1ccccc1)C(=S)c1ccccc1 | -28.9% (active) | -13.5 | -2.92 |
| CCc1ccc2nc(N(CCCN(C)C)C(=O)c3ccc4c(c3)OCCO4)sc2c1 | -22.5% (active) | -7.47 | 6.9 |
| CC(C)(C)c1ccc(CCC2OCC(CN3CCOCC3)O2)cc1 (centres undefined) | -33.2% (active) | -11.3 | -5.34 |

| SMILES | GFP signal change (wild-type ribosome) | OD600 change [%] | RFP signal change [%] |
| --- | --- | --- | --- |
| COCc1cn(CC[C@H]2CC[C@H](NC(=O)Cc3cccnc3)[C@H](CO)O2)nn1 | -2.43% (inactive) | -1.71 | -2.1 |
| COc1ccc2c3c(n(C)c2c1)[C@@H](CO)N(C(=O)Nc1ccccc1F)CC31CCN(C(=O)c2ccccc2F)CC1 | -2.62% (inactive) | -3.48 | -0.298 |
| Cc1ccc(S(=O)(=O)Nc2ccc3c(c2)C(=O)N([C@@H](C)CO)C[C@@H](C)[C@@H](CN(C)Cc2ccc(C(=O)Nc4ccccc4N)cc2)O3)cc1 | -3.29% (inactive) | -1.98 | 14 |
| O=C(c1ccccn1)N1CC(=O)N2[C@H](CO)[C@H](c3ccc(C#CCc4ccccc4)cc3)[C@H]2C1 | 1.93% (inactive) | -4.41 | -3.49 |
| Cc1ccc(-c2cnc3c(c2)C(=O)N([C@H](C)CO)C[C@H](C)[C@@H](CN(C)S(C)(=O)=O)O3)cc1 | 2.09% (inactive) | 1.04 | 1.43 |
| CN1CCN(CCNC(=O)Nc2ccc([N+](=O)[O-])cc2)CC1 | 3.04% (inactive) | -6.09 | -2.6 |
| O=C(Cc1cccs1)N/N=C/c1ccc(OCc2ccccc2)cc1 | 6.88% (inactive) | -2.65 | -8.12 |
| Cc1ccc(C(=O)NC(=S)NCc2cccnc2)cc1 | -23.8% (inactive) | -23.8 | 5.91 |
| O=C(C(=O)N1CCC(CNS(=O)(=O)Cc2ccccc2)CC1)c1cc2ccccc2o1 | -14% (active) | -14.9 | 2.73 |
| CC(=O)NC(c1ccccc1)c1nc(-c2ccccc2C)cs1 (centres undefined) | 6.39% (inactive) | 1.11 | 0.505 |
| S=C(NCc1ccco1)Nc1ccc2c(c1)OCCO2 | 9.78% (inactive) | 8.22 | -0.482 |
| COc1cc(/C=C/C(=O)OCC(=O)c2ccccc2)cc(OC)c1OC | -32.8% (inactive) | -28.1 | -5.92 |
| Cc1ccc(C(=O)NCC(=O)OCC(=O)Nc2cccc(S(=O)(=O)N3CCCC3)c2)cc1C | -20.9% (active) | -2.78 | -2.48 |
| C/C=C/c1cnc2c(c1)C(=O)N([C@H](C)CO)C[C@H](C)[C@@H](CN(C)CC1CCOCC1)O2 | 7.65% (inactive) | 16.9 | -1.32 |
| COc1ccc(CNC(=O)C[C@@H]2CC[C@H](NC(=O)c3cccc(F)c3)[C@H](CO)O2)cc1 | -0.639% (inactive) | 4.63 | 0.956 |
| Cc1ccc(NC(=O)COC(=O)C2C3CC4OC(=O)C2C4C3)cc1Cl (centres undefined) | -1.3% (inactive) | -3.04 | -5.78 |
| COc1ccc(C(=O)C2CCCN(C(=O)c3ccc(OC)o3)C2)c(C)c1 (centres undefined) | -3.94% (inactive) | -8.41 | -1.22 |
| COc1ccccc1-c1cnc2c(c1)C(=O)N([C@@H](C)CO)C[C@@H](C)[C@@H](CN(C)C(=O)c1cccnc1)O2 | 4.96% (inactive) | -0.255 | -1.54 |
| O=C(NCC[C@H]1CC[C@@H](NC(=O)c2cnccn2)[C@H](CO)O1)Nc1ccc(Cl)cc1 | -40.4% (inactive) | -66.2 | 9.29 |
| S=C(Nc1ccc(Cl)cc1Cl)N1CCCC1 | -29.6% (active) | 3.51 | -5.19 |
| CC=Cc1ccc2n(c1=O)C[C@@H]1[C@@H](CO)[C@H](C(=O)NCCc3ccccc3)N(C(C)=O)[C@H]21 (mixture of isomers) | 0.861% (inactive) | 2.27 | -0.668 |

| SMILES | GFP signal change (wild-type ribosome) | OD600 change [%] | RFP signal change [%] |
| --- | --- | --- | --- |
| C/C=C/c1ccc([C@@H]2[C@@H](CO)N3C(=O)CN(C(=O)Nc4cccc(OC)c4)C[C@@H]23)cc1 | -1.73% (inactive) | -7.8 | 3.44 |
| CCCNC(=O)N1CC2(CN(C(=O)C3CCCCC3)C2)c2c([nH]c3cc(OC)ccc23)[C@@H]1CO | -0.587% (inactive) | -2.63 | -0.961 |
| CC1CN(c2nc(Nc3ccccc3)nc(N)c2[N+](=O)[O-])CC(C)O1 (centres undefined) | -35.4% (inactive) | -33.8 | -0.525 |
| CC(=O)/C(=N\Nc1ccc(Cl)cc1Cl)Sc1cccc2cccnc12 | -8.55% (inactive) | -0.275 | -1.79 |
| Cc1nn(C(C)(C)C)c(OC(=O)CC(C)C)c1S(=O)(=O)c1ccccc1 | -21.5% (active) | -14.2 | -1.55 |
| Cc1ccc2c(c1)C1C[N+](C)(CC(=O)c3ccccc3)CCC1N2C(=O)c1ccccc1Cl (centres undefined) | -33.1% (active) | -36.3 | 20.4 |
| CCc1cccc(NC(=O)CCNS(=O)(=O)c2cccc3nonc23)c1 | -13.3% (inactive) | -12.7 | 18.6 |
| COCCCNc1ccn2nc(-c3ccc(CC(C)C)cc3)cc2n1 | -26.9% (inactive) | -34.5 | 0.31 |
| Cc1ccccc1S(=O)(=O)NC(=O)C1(C)CCN1C(=O)C1(c2ccc(Cl)cc2)CC1 (centres undefined) | -15.3% (active) | 13 | 7.67 |
| CCCc1c(C(=O)O)cnn1-c1ccc(Cl)cc1 | -6.54% (inactive) | -3.54 | 0.509 |
| FC(F)(F)Oc1ccc(NC(=S)NCc2ccccc2)cc1 | -56.8% (inactive) | -77.1 | -19.9 |
| CNC[C@@H]1Oc2ccc(N(C)C)cc2CC(=O)N(C)C[C@@H]1C | -0.679% (inactive) | 1.44 | -1.38 |
| CN(CC(=O)NCc1cccnc1)S(=O)(=O)c1cc(Cl)ccc1Cl | 5.23% (inactive) | -2.3 | -0.601 |
| CO[C@@H](CN(C)C(=O)c1cnccn1)[C@H](C)CN([C@H](C)CO)S(=O)(=O)c1ccc(C)cc1 | 1.87% (inactive) | 2.69 | -1.48 |
| CN(C)CCN(C(=O)C1=COCCO1)c1nc2ccc(Cl)cc2s1 | 2.56% (inactive) | -1.62 | -1.96 |
| C[C@H](O)C#Cc1cnc2c(c1)C(=O)N([C@@H](C)CO)C[C@@H](C)[C@@H](CN(C)C(=O)Cc1ccccn1)O2 | 7.53% (inactive) | 12.6 | -0.505 |
| O=[N+]([O-])c1cc([N+](=O)[O-])c2cccnc2c1O | -15.7% (inactive) | 19.1 | 3.26 |
| CN1C(=O)c2cc(NC(=O)NC3CCCC3)ccc2OC[C@@H]2O[C@@H](CC(=O)O)CC[C@H]21 | 3.92% (inactive) | 5.14 | -1.81 |
| C[C@H]1CN([C@@H](C)CO)C(=O)Cc2cc(NC(=O)C3CC3)ccc2O[C@H]1CN(C)S(=O)(=O)c1ccc(Cl)cc1 | -2.58% (inactive) | -5.07 | 2.87 |
| COc1ccc(-c2cc(C(=O)N3CCN(Cc4ccc5c(c4)OCO5)CC3)on2)cc1OC | -30.2% (active) | -22.1 | 4.69 |
| Cc1cc([N+](=O)[O-])ccc1NS(=O)(=O)c1ccccc1 | -10.6% (inactive) | -35.5 | -7.16 |
